Compound activity as filed in PubChem BioAssay.
D1 agonist: Allosteric Agonists of the Human D1 Dopamine Receptor: qHTS; activation, % at 2 µM; HEK293 T-REx D1 cells, calcium flux, agonist mode; 360,000 compounds, 1% hits; in the data active = activation above about 30%; also: 0% is about no effect
Target sequence (P21728 whole entry, looked up): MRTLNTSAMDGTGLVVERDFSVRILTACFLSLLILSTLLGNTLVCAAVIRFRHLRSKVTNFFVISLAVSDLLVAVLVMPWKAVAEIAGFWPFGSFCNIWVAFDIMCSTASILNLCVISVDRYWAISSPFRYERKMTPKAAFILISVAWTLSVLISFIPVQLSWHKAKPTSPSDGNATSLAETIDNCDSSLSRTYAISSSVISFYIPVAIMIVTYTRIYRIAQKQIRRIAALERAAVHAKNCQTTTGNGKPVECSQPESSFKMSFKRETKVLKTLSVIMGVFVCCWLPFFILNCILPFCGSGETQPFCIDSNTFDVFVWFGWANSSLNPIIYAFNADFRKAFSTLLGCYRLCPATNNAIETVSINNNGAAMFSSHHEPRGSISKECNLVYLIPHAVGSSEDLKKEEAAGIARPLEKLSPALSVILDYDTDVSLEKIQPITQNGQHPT
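Inducible HEK293 T-REx D1 cells, force-coupled to calcium signalling, were plated at 4000 cells/well with tetracycline and held overnight at 30 C. After no-wash calcium dye loading, compound-evoked calcium rise over 180 s flagged agonists.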
D1 antag: Antagonist of Human D 1 Dopamine Receptor: qHTS; D(1A) dopamine receptor (Homo sapiens), P21728; HEK293 TREx D1 cells, calcium flux, dopamine EC80; hits give low values; activity change, negative = inhibition, % at 10 µM; 360,000 compounds, 3.2% hits; AID 504652, 2011; in the data active = activity change below about -30%; also: % is scaled to controls: 0 for no effect and ±100 for the full control effect
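Tetracycline-induced HEK293 T-REx cells with force-coupled D1 receptor were loaded with a no-wash calcium dye. Compound was added after a 10 s baseline and read kinetically for 180 s; EC80 dopamine was then added and calcium flux followed another 180 s.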
TRPV1 potentiator: HTS Assay for Compounds that Act as Potentiators of the Vanilloid Receptor 1 | 320,000 compounds, 0.02% hits | AID 540277, 2011 | TRPV1-expressing cells, Fluo-8 calcium influx, capsaicin EC20 potentiation | potentiation, % at 8.33 µM; in the data active = potentiation above about 80%; inconclusive = between about 30% and that limit; also: 0% is about no effect
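Cells expressing TRPV1 were dye-loaded with Fluo-8 and read kinetically: 10 s baseline, 3 min after compound (agonist portion), then 2 min after EC20 capsaicin (allosteric enhancer portion). Calcium-bound dye fluorescence at 480/520 nm.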
TRPV1 agonist: HTS Assay for Compounds that Act as Agonists of the Vanilloid Receptor 1; 320,000 compounds, 0.19% hits; TRPV1-expressing cells, Fluo-8 calcium influx, agonist mode; activation, % at 8.33 µM; in the data active = activation above about 80%; inconclusive = between about 30% and that limit; also: 0% is about no effect
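Fluo-8 calcium influx in TRPV1-expressing cells, kinetic read (ex 480/em 520 nm). Compound added and read 3 min for agonist activity, followed by capsaicin at EC20 final and 2 min further read for enhancement.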
D1 PAM: Potentiators of Human D1 Dopamine Receptor: qHTS | D(1A) dopamine receptor (Homo sapiens), P21728 | HEK293 TREx D1 cells, calcium flux, dopamine EC20 potentiation | potentiation, % at 10 µM | 360,000 compounds, 0.036% hits | AID 504651, 2011; in the data active = potentiation above about 30%; also: 0% is about no effect
* marks the source's active call; other numbers are inactive results. Compounds with a hit are over-represented: about 4.2% of the library has one in this group of screens.

Screening Cc1ccccc1NC(=O)Nc1ccc(C(F)(F)F)cc1 returned D1 agonist 10, D1 antag -22, TRPV1 potentiator -3, TRPV1 agonist inconclusive and D1 PAM -2.
Cc1nc(NC2=NCN(CCc3ccccc3)CN2)nc2ccccc12 was read as D1 agonist 2, D1 antag -14, TRPV1 potentiator 4, TRPV1 agonist -1 and D1 PAM 1.
Screening CC(C)Oc1ccc(CNC(=O)c2ccc(Cn3c(=O)c4cccn4c4cccnc43)cc2)cc1 returned D1 agonist 7, D1 antag -7 and D1 PAM -6.
CSc1nnc2c3ccccc3n(Cc3ccccc3)c2n1 was read as D1 agonist 1, D1 antag -56*, TRPV1 potentiator 14, TRPV1 agonist 5 and D1 PAM -6.
CCN1CCN(C(C(=O)NC2CCCC2)c2ccc(Cl)cc2)CC1 (stereo unspecified) was read as D1 agonist 1, D1 antag -38* and D1 PAM -3.
Screening O=C(Nc1nc2ccccc2[nH]1)c1cccc(S(=O)(=O)N2CCOCC2)c1 returned D1 agonist 1, D1 antag -4, TRPV1 potentiator -26, TRPV1 agonist 80* and D1 PAM 2.
COc1cc(OC)c(OC)cc1CN1CCCC(C(=O)c2sccc2C)C1 (stereo unspecified) was read as D1 agonist 9, D1 antag -38*, TRPV1 potentiator 2, TRPV1 agonist -5 and D1 PAM -11.
`Cc1cc(C)cc(-n2ccnc2SCC(=O)Nc2ccc(C)c(Cl)c2)c1` gave D1 agonist 3, D1 antag -40* and D1 PAM 1.
Screening O=C(NCc1cccnc1)NC1(C(F)(F)F)Oc2ccccc2O1 returned D1 agonist -1, D1 antag -42*, TRPV1 potentiator 8, TRPV1 agonist 0 and D1 PAM 1.
O=C(CCCCCn1c(=O)[nH]c2ccccc2c1=O)N1CCN(c2cccc(C(F)(F)F)c2)CC1 was read as D1 agonist 1, D1 antag 8 and D1 PAM -1.
Cc1ccc(NC(=O)Cn2nc(C(F)(F)F)c3c2CCCC3)cc1C was read as D1 agonist 6, D1 antag -25 and D1 PAM -7.
For C=CCNc1nc2c(c(=O)n(C)c(=O)n2C)n1Cc1ccc(F)cc1 the results were D1 agonist 5, D1 antag 2, TRPV1 potentiator -4, TRPV1 agonist 1 and D1 PAM -6.
`Cc1ccc(C)c(N2CCN(CCCNC(=O)Cn3cccc3C(=O)c3ccccc3C)CC2)c1` gave D1 agonist 26, D1 antag -36*, TRPV1 potentiator -7, TRPV1 agonist 1 and D1 PAM -6.
`CC(C)c1ccc(/C=C2\NC(=S)N(Cc3cccnc3)C2=O)cc1` gave D1 agonist 0, D1 antag -37*, TRPV1 potentiator 4, TRPV1 agonist 1 and D1 PAM -4.
For Cc1ccc(S(=O)(=O)NCCc2nnc3ccc(SCc4cccc(F)c4)nn23)cc1 the results were D1 agonist 0, D1 antag 6 and D1 PAM 0.
For COc1ccc(NC(=O)COc2ccc(C)nc2[N+](=O)[O-])cc1S(N)(=O)=O the results were D1 agonist 0, D1 antag -40*, TRPV1 potentiator 0, TRPV1 agonist -1 and D1 PAM -1.
`COc1ccccc1CCC(=O)OCC(=O)Nc1ccc(C)c(S(=O)(=O)N2CCCCC2)c1` gave D1 agonist 4, D1 antag -33*, TRPV1 potentiator 11, TRPV1 agonist 3 and D1 PAM -7.
For COc1ccc(Cn2c(NCC(C)C)nc3c2c(=O)n(C)c(=O)n3C)cc1 the results were D1 agonist 2, D1 antag -41* and D1 PAM 0.
COc1ccc(Cn2ccc3nc(C)c(C(=O)Nc4ccc(OC(F)(F)F)cc4)cc3c2=O)cc1 was read as D1 agonist 3, D1 antag -2 and D1 PAM -4.
COc1ccc(/C=C/c2cc(C(=O)O)c3ccccc3n2)cc1 was read as D1 agonist 0, D1 antag -33*, TRPV1 potentiator 1, TRPV1 agonist 1 and D1 PAM -4.
